Laboratory results as given in the supplement of paper PMC11732987, “Enantioselective OTUD7B fragment discovery through chemoproteomics screening and high-throughput optimisation” (Communications Chemistry, 2025).

Tests used:
Test in all cases: log2 ratio of Biotin-Ahx-Ub-VS probe labelling (fragment/DMSO); higher = less target engagement (more negative = stronger competition), active = hit call of the paper (q ≤ 0.05, log2 ratio ≤ -1)
Conditions in all cases: compound concentration: 200 uM; treatment time: 3 h
USP16 = USP16 (UniProt Q9Y5T5)
Summary of the method: (§1)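 Labelled DUBs were enriched with NeutrAvidin, digested with LysC and trypsin, and run by diaPASEF LC-MS/MS. The labelling used Biotin-Ahx-Ub-VS at 0.5 µM final for 1 h on HEK293T lysate (495 µg per sample) previously treated in triplicate with fragment at 200 µM or vehicle for 3 h. Values are average log2 fragment/vehicle ratios by unpaired t-test on global-median-normalised Spectronaut quantities of proteins with ≥2 unique peptides.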

USP19 = target: T1, USP19 (UniProt O94966)
T1 sequence (whole entry): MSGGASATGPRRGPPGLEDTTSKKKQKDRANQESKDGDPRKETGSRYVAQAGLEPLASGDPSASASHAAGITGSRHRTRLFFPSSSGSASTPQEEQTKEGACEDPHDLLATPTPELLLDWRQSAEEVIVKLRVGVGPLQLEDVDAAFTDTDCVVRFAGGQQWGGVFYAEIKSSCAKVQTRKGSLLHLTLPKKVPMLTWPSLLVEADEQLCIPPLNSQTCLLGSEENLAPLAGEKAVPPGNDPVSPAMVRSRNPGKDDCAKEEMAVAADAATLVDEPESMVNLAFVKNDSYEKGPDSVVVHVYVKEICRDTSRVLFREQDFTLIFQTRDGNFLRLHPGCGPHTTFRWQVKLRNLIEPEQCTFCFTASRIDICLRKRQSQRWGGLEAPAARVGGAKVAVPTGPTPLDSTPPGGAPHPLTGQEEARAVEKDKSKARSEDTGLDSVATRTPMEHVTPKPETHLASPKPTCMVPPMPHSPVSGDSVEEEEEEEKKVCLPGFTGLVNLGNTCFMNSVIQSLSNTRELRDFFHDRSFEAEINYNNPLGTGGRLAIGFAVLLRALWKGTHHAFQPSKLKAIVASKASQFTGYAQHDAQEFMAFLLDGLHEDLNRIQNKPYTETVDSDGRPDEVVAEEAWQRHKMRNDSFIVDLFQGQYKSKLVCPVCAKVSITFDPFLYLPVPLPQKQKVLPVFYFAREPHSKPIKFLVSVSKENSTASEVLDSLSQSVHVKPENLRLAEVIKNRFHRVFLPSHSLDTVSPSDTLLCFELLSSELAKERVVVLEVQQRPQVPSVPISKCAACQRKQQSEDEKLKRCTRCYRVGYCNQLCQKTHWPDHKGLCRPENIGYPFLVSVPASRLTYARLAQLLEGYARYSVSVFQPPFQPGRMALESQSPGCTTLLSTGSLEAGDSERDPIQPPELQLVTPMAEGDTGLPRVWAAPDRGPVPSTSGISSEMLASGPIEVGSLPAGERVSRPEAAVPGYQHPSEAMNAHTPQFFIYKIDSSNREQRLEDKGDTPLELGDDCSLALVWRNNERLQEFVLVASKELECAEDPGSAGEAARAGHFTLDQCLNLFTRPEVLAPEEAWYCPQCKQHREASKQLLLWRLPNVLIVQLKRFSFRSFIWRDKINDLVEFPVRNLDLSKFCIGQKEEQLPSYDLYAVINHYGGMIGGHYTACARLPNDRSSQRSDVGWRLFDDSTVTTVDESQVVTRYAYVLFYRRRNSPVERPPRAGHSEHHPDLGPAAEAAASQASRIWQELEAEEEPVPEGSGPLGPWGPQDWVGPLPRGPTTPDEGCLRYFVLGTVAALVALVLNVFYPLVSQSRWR
Summary of the method: as §1

USP24 = USP24 (UniProt Q9UPU5)
Summary of the method: as §1

USP25 = target: T2, USP25 (UniProt Q9UHP3)
T2 sequence (whole entry): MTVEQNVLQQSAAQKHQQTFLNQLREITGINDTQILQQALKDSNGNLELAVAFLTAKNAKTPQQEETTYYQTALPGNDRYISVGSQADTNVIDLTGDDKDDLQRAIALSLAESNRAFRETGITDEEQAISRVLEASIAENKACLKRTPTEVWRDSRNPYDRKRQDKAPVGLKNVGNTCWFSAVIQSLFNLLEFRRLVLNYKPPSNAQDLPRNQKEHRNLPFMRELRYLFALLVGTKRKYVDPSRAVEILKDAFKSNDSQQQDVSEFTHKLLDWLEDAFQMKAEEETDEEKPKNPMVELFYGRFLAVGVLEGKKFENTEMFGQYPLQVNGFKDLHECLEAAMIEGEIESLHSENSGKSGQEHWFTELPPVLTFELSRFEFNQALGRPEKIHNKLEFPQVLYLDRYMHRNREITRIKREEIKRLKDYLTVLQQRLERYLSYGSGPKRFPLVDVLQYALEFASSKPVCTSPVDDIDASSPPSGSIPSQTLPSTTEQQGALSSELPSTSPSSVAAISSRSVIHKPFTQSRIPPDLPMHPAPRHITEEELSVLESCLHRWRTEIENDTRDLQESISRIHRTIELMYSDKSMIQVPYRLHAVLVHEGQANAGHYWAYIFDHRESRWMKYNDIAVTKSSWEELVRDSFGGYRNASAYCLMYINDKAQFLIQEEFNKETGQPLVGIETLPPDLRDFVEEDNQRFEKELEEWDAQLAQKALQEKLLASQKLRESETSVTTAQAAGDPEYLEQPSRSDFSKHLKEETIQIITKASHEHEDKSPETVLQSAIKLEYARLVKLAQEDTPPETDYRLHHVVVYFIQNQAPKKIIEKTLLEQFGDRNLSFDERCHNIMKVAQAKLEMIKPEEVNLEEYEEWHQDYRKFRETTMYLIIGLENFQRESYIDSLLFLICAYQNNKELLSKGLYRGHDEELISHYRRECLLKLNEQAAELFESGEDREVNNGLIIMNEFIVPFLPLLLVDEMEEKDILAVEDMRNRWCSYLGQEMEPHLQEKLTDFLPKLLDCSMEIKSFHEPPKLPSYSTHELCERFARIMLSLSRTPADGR
Summary of the method: as §1

USP28 = target: T3, USP28 (UniProt Q96RU2)
T3 sequence (whole entry): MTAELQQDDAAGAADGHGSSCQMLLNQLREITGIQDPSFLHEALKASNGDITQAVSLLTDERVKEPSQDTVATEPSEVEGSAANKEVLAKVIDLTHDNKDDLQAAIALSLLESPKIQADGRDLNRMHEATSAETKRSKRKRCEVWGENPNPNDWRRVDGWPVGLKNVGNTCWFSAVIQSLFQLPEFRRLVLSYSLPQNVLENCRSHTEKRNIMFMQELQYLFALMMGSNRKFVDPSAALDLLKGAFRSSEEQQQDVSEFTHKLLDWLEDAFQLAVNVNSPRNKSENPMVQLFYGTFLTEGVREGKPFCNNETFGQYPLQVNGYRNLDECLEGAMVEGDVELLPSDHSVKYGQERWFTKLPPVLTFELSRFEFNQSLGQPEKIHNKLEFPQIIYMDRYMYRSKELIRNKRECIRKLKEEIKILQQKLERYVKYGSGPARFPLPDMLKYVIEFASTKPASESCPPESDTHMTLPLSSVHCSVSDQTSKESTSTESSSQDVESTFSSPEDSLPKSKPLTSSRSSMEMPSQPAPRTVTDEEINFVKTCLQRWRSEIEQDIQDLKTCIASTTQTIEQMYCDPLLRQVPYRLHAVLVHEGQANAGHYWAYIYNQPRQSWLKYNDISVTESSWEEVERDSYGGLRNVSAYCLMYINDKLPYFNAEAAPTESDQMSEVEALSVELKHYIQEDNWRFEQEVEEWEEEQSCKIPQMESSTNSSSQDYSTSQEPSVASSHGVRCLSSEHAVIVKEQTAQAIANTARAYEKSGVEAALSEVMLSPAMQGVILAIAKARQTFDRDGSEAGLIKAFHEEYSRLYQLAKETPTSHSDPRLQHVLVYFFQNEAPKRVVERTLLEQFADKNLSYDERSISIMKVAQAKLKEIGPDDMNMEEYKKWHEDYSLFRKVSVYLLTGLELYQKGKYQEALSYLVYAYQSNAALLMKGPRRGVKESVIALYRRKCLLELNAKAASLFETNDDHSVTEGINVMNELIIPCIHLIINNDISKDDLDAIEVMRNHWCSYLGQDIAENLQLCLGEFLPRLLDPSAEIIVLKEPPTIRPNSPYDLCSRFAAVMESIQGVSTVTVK
Summary of the method: as §1

Measured: log2 ratio of Biotin-Ahx-Ub-VS probe labelling

USP16, sequence (Q9Y5T5 whole entry, looked up, the tested form may be a part): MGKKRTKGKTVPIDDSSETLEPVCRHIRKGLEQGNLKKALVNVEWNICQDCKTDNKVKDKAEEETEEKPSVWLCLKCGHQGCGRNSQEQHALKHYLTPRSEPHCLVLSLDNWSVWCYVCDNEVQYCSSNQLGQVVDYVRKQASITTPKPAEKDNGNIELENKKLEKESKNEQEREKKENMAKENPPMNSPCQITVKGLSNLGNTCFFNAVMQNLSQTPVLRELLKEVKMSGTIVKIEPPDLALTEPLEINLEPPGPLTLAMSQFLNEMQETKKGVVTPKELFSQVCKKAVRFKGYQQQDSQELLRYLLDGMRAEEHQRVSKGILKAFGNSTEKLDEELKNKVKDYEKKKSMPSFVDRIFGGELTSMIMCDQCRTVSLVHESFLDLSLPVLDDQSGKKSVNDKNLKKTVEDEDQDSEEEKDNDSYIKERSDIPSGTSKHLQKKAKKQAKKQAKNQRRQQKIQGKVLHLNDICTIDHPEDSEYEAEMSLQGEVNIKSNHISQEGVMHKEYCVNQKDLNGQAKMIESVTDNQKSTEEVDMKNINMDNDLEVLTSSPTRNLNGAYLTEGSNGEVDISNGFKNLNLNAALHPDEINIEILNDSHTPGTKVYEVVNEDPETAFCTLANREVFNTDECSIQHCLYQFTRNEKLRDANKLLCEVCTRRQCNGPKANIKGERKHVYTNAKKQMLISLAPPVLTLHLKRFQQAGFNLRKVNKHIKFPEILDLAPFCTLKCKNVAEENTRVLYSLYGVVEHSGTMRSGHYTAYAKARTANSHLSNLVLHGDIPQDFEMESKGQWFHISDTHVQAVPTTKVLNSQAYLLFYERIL
USP24, sequence (Q9UPU5 whole entry): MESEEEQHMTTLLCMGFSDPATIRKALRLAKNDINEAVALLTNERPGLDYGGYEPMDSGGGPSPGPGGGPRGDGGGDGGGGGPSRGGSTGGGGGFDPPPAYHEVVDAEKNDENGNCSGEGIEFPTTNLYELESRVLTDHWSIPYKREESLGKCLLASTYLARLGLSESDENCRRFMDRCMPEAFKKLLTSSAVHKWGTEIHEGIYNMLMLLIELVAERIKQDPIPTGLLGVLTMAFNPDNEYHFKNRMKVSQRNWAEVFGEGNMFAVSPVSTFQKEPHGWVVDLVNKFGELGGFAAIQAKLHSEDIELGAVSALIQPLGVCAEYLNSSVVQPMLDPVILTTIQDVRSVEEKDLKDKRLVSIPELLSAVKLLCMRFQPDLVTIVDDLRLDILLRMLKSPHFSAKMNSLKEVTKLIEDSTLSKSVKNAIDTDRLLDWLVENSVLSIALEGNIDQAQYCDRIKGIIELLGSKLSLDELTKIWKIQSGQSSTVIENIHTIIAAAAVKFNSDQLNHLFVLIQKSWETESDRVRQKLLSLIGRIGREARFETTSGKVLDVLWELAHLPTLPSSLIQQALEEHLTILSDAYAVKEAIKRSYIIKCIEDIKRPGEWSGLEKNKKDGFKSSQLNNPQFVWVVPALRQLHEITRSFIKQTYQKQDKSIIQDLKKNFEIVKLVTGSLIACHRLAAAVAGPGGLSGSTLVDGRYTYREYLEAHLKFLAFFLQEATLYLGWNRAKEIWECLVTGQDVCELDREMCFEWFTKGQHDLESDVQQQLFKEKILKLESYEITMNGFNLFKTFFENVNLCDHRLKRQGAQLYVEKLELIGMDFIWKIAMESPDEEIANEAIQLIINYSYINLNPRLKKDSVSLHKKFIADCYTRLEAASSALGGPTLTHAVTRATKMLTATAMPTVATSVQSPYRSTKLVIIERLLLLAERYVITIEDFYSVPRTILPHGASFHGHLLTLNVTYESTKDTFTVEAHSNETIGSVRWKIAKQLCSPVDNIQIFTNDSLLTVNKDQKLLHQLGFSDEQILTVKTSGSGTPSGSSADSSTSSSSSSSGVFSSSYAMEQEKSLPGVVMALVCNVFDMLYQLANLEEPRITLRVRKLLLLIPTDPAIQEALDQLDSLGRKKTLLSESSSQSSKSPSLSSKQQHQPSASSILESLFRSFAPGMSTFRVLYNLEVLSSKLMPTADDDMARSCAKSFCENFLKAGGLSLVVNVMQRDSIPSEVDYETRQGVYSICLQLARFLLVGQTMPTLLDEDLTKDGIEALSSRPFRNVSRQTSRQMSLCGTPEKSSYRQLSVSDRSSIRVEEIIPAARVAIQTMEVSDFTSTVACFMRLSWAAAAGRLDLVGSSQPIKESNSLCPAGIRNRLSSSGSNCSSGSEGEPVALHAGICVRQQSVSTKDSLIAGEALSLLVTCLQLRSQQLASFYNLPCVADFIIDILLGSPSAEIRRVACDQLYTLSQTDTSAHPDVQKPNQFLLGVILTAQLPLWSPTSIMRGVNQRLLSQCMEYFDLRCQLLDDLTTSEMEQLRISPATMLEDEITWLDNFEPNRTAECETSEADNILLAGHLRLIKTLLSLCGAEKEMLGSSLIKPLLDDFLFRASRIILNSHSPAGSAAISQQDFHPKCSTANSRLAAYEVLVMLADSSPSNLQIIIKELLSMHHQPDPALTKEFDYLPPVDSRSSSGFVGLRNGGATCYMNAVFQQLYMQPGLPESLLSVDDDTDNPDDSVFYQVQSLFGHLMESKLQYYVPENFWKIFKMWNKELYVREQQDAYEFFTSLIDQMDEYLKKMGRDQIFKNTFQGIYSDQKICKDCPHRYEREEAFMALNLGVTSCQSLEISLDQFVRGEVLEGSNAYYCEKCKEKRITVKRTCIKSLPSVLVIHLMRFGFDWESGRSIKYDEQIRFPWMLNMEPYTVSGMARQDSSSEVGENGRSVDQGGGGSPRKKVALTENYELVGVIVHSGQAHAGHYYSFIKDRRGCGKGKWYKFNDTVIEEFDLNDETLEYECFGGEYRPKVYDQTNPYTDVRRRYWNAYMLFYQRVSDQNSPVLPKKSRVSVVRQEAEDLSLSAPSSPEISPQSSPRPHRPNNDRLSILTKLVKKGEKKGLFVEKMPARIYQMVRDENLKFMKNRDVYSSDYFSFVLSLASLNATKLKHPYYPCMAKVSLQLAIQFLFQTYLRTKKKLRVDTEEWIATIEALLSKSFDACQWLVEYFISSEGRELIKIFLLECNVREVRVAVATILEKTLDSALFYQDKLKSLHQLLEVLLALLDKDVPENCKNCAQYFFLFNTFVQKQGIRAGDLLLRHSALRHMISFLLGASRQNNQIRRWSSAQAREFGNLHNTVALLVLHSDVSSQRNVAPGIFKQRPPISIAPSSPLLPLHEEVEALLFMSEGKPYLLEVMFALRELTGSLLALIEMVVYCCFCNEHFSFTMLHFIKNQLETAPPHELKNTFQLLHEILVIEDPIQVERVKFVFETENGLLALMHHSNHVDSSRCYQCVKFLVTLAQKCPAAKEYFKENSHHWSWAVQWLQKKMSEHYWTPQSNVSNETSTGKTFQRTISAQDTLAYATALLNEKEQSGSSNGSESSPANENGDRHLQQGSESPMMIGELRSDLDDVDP

O=C(CCl)N1CCOC2(CCC2)C1
inactive: USP16 0.246 | USP19 0.0251 | USP24 -0.0132 | USP25 -0.216 | USP28 -0.0963
